Source: PubChem BioAssay (Tox21)
Inconclusive results are not listed. Where a call stands in place of a potency, no number is given. The source made the active and inactive calls. The call rests on the fitted dose curve; in most records, active means well fitted cell-killing curve with a large enough effect in the repeat runs; inconclusive means weak or mixed curves, or effect the other way; inactive means no such curve, though single readings can be large or run the other way.

Test: qHTS assay to identify small molecule antagonists of the glucocorticoid receptor (GR) signaling pathway - cell viability counter screen (AID 720693); further: nearly all actives have a fitted effect of over 55% in size
Settings: GR-bla HeLa viability, CellTiter-Glo luminescence, 18 h, with 5 nM dexamethasone present; series mostly up to 58.5 µM
Text: National Center for Advancing Translational Sciences [NCATS]
NIH Chemical Genomics Center [NCGC]
U.S. Environmental Protection Agency [EPA]
National Institutes of Environmental Health Sciences [NIEHS]
National Toxicology Program [NTP]
U.S. Food and Drug Administration [FDA]
The Glucocorticoid receptor (GR) is one of the members of the nuclear receptor family of ligand-dependent transcription factors. GR plays a critical role in carbohydrate, protein and lipid metabolisms and programmed cell death. CellSensor GR-bla HeLa cell line (Invitrogen) contains a beta-lactamase reporter gene under the control of the glucocorticoid response element stably integrated into HeLa cells, a cervical cancer cell line that expresses glucocorticoid receptor. The activation of the reporter gene under culture conditions can be detected by fluorescence intensity. This cell line has been used to screen the Tox21 10K compound library and to identify the compounds that inhibit the GR signaling. The cytotoxicity of the Tox21 compound library against the GR-bla HeLa cell line was tested in parallel by measuring the cell viability using CellTiter-Glo assay in the same wells.
Tox21 Assay Protocol Summary:
The GR-bla HeLa cells were dispensed at 1500 cells/5 ul/well in 1536-well black wall/clear bottom plates using a Multidrop Combi (ThermoFisher Scientific, Waltham, MA) dispenser. After the assay plates were incubated at a 37 C/5% CO2 incubator for 4 hours, 23 nL of compounds dissolved in DMSO, positive controls or DMSO only was transferred to the assay plate by a pintool station (Kalypsys, San Diego, CA), followed by addition of 1 uL of dexamethasone (5 nM, final concentration in the well). The plates were incubated at 37 C for 18 hours. After 1 uL of LiveBLAzerTM B/G FRET substrate was added using a Flying Reagent Dispenser (Aurora Discovery, San Diego, CA), the plates were incubated at room temperature (RT) for 2 hours, and fluorescence intensity was measured by an Envision plate reader (PerkinElmer, Shelton, CT). After measurement of bla assay, 3 ul CellTiter-Glo (Promega, Madison, WI) was added to measure the cytotoxicity and the plates were then incubated at RT for 30 min. The luminescence was measured using a ViewLux (Perkin Elmer) plate reader.

Q: For `CCOc1cc(OP(=S)(OC)OC)nc(CC)n1`, which Potency is on record?
A: Its Potency is “inactive”.

Q: For `C(COCC1CO1)OCC1CO1` (stereo not given), which Potency is on record?
A: Its Potency is “inactive”.

Q: With `CCOC(=O)c1ncn2c1CN(C)C(=O)c1c(I)cccc1-2` as the compound, how does the Potency read?
A: Its Potency is “inactive”.

Q: Which Potency does the source give for `Cc1ccc(-c2nc3ccc(C)cn3c2CC(=O)N(C)C)cc1` here?
A: The Potency was “inactive”.

Q: With `CCC(=O)OC1(c2ccccc2)CCN(C)CC1` as the compound, how does the Potency read?
A: The Potency was “inactive”.

Q: For `CN=CNc1ccc(C)cc1C`, which Potency is on record?
A: Its Potency is “inactive”.

Q: For `CC(C)(N)Cc1ccc(Cl)cc1`, which Potency is on record?
A: Its Potency is “inactive”.

Q: Which Potency does the source give for `O=C(Cl)CCl` here?
A: The Potency was “inactive”.

Q: For `ClCOCCl`, which Potency is on record?
A: The Potency was “inactive”.

Q: For `COP(=O)(OC)O/C(C)=C/C(=O)N(C)C`, which Potency is on record?
A: Its Potency is “inactive”.

Q: For `CC(C)(C)NC[C@H](O)c1ccc(O)cc1Cl`, which Potency is on record?
A: The Potency was “inactive”.

Q: Which Potency does the source give for `C=CC1(C)OC(=O)N(c2cc(Cl)cc(Cl)c2)C1=O` (stereo not given) here?
A: Its Potency is “inactive”.

Q: Which Potency does the source give for `CNC(=O)NC(O)C(Cl)(Cl)Cl` (stereo not given) here?
A: The Potency was “inactive”.

Q: Which Potency does the source give for `CNC(=O)O/N=C(/CSC)C(C)(C)C` here?
A: Its Potency is “inactive”.

Q: For `O=[N+]([O-])CCO`, which Potency is on record?
A: Its Potency is “inactive”.

Q: With `Cn1c(CCCC(=O)O)nc2cc(N(CCCl)CCCl)ccc21` as the compound, how does the Potency read?
A: The Potency was “inactive”.

Q: Which Potency does the source give for `C=CC(=O)OCCN(C)C` here?
A: Its Potency is “inactive”.

Q: For `COC(=O)[C@@H](N)CCCN/C(N)=N/[N+](=O)[O-]`, which Potency is on record?
A: Its Potency is “inactive”.

Q: For `CCOC(=O)C(SP(=S)(OC)OC)c1ccccc1` (stereo not given), which Potency is on record?
A: Its Potency is “inactive”.

Q: Which Potency does the source give for `Cc1ccc(Cl)c(O)c1` here?
A: The Potency was “inactive”.

Q: For `NC(=O)CS(=O)C(c1ccccc1)c1ccccc1` (stereo not given), which Potency is on record?
A: Its Potency is “inactive”.

Q: With `CC(Cl)(Cl)Cl` as the compound, how does the Potency read?
A: The Potency was “inactive”.

Q: For `N#CC(Br)(Br)C(N)=O`, which Potency is on record?
A: Its Potency is “inactive”.

Q: With `CCc1cc(OC)c(C[C@H](C)N)cc1OC` as the compound, how does the Potency read?
A: Its Potency is “inactive”.

Q: With `CC(O)CCl` (stereo not given) as the compound, how does the Potency read?
A: Its Potency is “inactive”.

Q: For `CCSC(=O)Cl`, which Potency is on record?
A: The Potency was “inactive”.

Q: For `CC(C)(O)C(Cl)(Cl)Cl`, which Potency is on record?
A: Its Potency is “inactive”.

Q: Which Potency does the source give for `CC(C)[N+](C)(CCC(C(N)=O)(c1ccccc1)c1ccccc1)C(C)C` here?
A: The Potency was “inactive”.

Q: Which Potency does the source give for `O=C/C=C/c1ccco1` here?
A: Its Potency is “inactive”.

Q: Which Potency does the source give for `S=C=S` here?
A: Its Potency is “inactive”.

Q: With `CC(C)C(C)(N)C#N` (stereo not given) as the compound, how does the Potency read?
A: Its Potency is “inactive”.

Q: For `CCCC(C)C1(CC)C(=O)N=C(S)NC1=O` (stereo not given), which Potency is on record?
A: The Potency was “inactive”.

Q: Which Potency does the source give for `CON(C)C(=O)Nc1ccc(Br)cc1` here?
A: Its Potency is “inactive”.

Q: Which Potency does the source give for `O=[N+]([O-])c1cccc(CCl)c1` here?
A: Its Potency is “inactive”.

Q: Which Potency does the source give for `CCCN1CCC[C@@H]2Cc3nc(N)ncc3C[C@H]21` here?
A: Its Potency is “inactive”.

Q: For `CC(C)(C)C(=O)C(Cl)Cl`, which Potency is on record?
A: Its Potency is “inactive”.

Q: For `C/C=C/CC#N`, which Potency is on record?
A: Its Potency is “inactive”.

Q: For `CCCC(C)(COC(N)=O)COC(N)=O`, which Potency is on record?
A: Its Potency is “inactive”.

Q: With `CN(C)C1CCCCC1` as the compound, how does the Potency read?
A: Its Potency is “inactive”.

Q: Which Potency does the source give for `CC#Cc1cc(C)nc(Nc2ccccc2)n1` here?
A: Its Potency is “inactive”.
